# From PubChem BioAssay (Tox21)
# Results filed as inconclusive are left out. Calls of active or inactive are those of the source. Calls follow the shape of the dose curve; as a rule, active = well fitted activation curve with a large enough effect in the repeat runs; inconclusive = weak or mixed curves; inactive = flat fitted curve, though single readings scatter.
# Experiment: A CellTox Green Cytotoxicity Assay to monitor cytotoxicity in HepG2 cells - 8 hour (AID 1224890); also: nearly all actives have a fitted effect of over 45% in size
# Conditions: CellTox Green fluorescence; series mostly up to 76.8 µM; cytotoxicity increase: at the top concentration
# Source text: National Center for Advancing Translational Sciences [NCATS]
# NIH Chemical Genomics Center [NCGC]
# U.S. Environmental Protection Agency [EPA]
# National Institutes of Environmental Health Sciences [NIEHS]
# National Toxicology Program [NTP]
# Cell-based models are critical for drug discovery. Determining the natural cytotoxic effects resulting from test compounds is an essential research activity. A CellTox Green Cytotoxicity Assay to monitor cytotoxicity in real time of continues cell culture during 40 hours of the compound treatment was used to screen Tox21 10K library compounds in HepG2 cells. CellTox Green Cytotoxicity Assay is a nonlytic, homogeneous, biofluorescent method to measure cytotoxicity in cell culture after experimental manipulation. The assay system uses a proprietary asymmetric cyanine dye that is excluded from viable cells but preferentially stains the dead cell's DNA. […] Viable cells produce no appreciable increases in fluorescence. Therefore, the fluorescence signal produced by the binding interaction with dead cell DNA is proportional to cytotoxicity.
# The mixture of HepG2 cell suspension and reagents were dispensed at 600cells/6 ul/well in 1536-well tissue culture treated black solid bottom plates using a Multidrop dispenser. After the assay plates were incubated at a 37 C/5% CO2 incubator for 5 hours, 23 nL of compounds dissolved in DMSO, positive and negative controls was transferred to the assay plate by a pintool work station. The plates were incubated at 37 C for 40 hours. The fluorescence intensity were measured at 0h, 8h, 16h, 24h, 32h and 40h time points using ViewLux plate reader during compound treatment.
# % is scaled to controls: 0 for no effect and ±100 for the full control effect.
row,SMILES,cytotoxicity increase
1,COP(=O)(OC)OC(c1ccc(Cl)cc1)P(=O)(OC)OC (stereo not given),-9.19% [at 35.3 µM] (inactive)
2,CCc1ccc(C=O)cc1,-2.75% (inactive)
3,Cc1nc2n(c(=O)c1CCN1CCC(c3noc4cc(F)ccc34)CC1)CCC[C@H]2O,-0.979% [at 15.8 µM] (inactive)
4,COc1cc2c(cc1OC)C(=O)CC2,-9.57% [at 35.3 µM] (inactive)
5,O=C(O)c1cc(Cl)cc([N+](=O)[O-])c1Cl,3.94% (inactive)
6,Cc1cc(Cl)c(C)cc1Cl,-2.94% (inactive)
7,COc1ccc(OC)c(Cl)c1,1.48% (inactive)
8,O=C1CCCC(=O)O1,-11.2% (inactive)
9,Cc1ccc2ccc(Cl)cc2n1,0.729% [at 35.3 µM] (inactive)
10,CCCOC(OCCC)OCCC,-2.42% (inactive)
11,OC[C@H](Cc1cccc(O)c1)[C@H](CO)Cc1cccc(O)c1,-7.2% (inactive)
12,CCOCCOCCOCC,4.31% (inactive)
13,CCC(C)(CCC(C)C)C(=O)O (stereo not given),5.38% (inactive)
14,ClCCCl,-3.09% (inactive)
15,Nc1ccc(S(=O)(=O)Nc2ccc(Cl)nn2)cc1,1.37% [at 35.3 µM] (inactive)
16,CCOc1cc(NC(C)=O)ccc1C(=O)OC,-0.0034% [at 35.3 µM] (inactive)
17,O=C(OCC(COC(=O)c1cccnc1)(COC(=O)c1cccnc1)COC(=O)c1cccnc1)c1cccnc1,-0.427% [at 35.3 µM] (inactive)
18,Nc1cccc(O)c1,-0.294% (inactive)
19,O=S(=O)(O)c1cc(O)c2ccc(Nc3ccccc3)cc2c1,1.5% (inactive)
20,Cc1cc(C(C)(C)C)c(O)c(C)c1CC1=NCCN1,2.38% [at 35.3 µM] (inactive)

row,SMILES,cytotoxicity increase
1,CCCCCCN,3.96% (inactive)
2,C=COCCOCCOCCOC=C,8.81% (inactive)
3,C=C(C)C(=O)OCCNC(C)(C)C,13.2% (inactive)
4,O=C(O)Cc1cn(-c2ccccc2)nc1-c1ccc(Cl)cc1,2.02% [at 35.3 µM] (inactive)
5,On1nnc2ccccc21,3.16% (inactive)
6,O=S(=O)(O)c1ccc2cc(O)c(S(=O)(=O)O)cc2c1,7.83% (inactive)
7,Brc1ccc(-c2ccccc2)cc1,1.54% (inactive)
8,CCCCC(CC)COCCO (stereo not given),-0.76% (inactive)
9,CN(C)CCOCCO,0.0761% (inactive)
10,CC(C(=O)O)c1ccc2c(c1)CC(=O)c1ccccc1S2 (stereo not given),-2.67% [at 35.3 µM] (inactive)
11,C=C(C)C(=O)OCCOP(=O)(O)OCCOC(=O)C(=C)C,-7.75% (inactive)
12,Oc1cn2c(n1)Nc1ccc(Cl)c(Cl)c1C2,-5.9% [at 15.8 µM] (inactive)
13,NC(CO)C(=O)NNCc1ccc(O)c(O)c1O (stereo not given),9.19% [at 35.3 µM] (inactive)
14,CCC(CC)CO,13.3% (inactive)
15,CCN(CC)CC(=O)Nc1c(C)cccc1C,-5.51% [at 35.3 µM] (inactive)
16,CCC(C)NC(N)=O (stereo not given),16.2% (inactive)
17,Cc1ccccc1OCC(O)CO (stereo not given),4.54% [at 35.3 µM] (inactive)
18,c1ccc2c(c1)ccc1c3ccccc3ccc21,1.06% [at 35.3 µM] (inactive)
19,CC(C)C(=O)OCCc1ccccc1,1% (inactive)
20,COC(=O)c1ccccc1C(=O)c1ccc(OCCN2CCCCC2)cc1,4.04% [at 35.3 µM] (inactive)
